Results on 89 compounds are retold here after PubChem BioAssay AID485270 (The Scripps Research Institute Molecular Screening Center, 2010).

Structures are written as SMILES. About 5,800 (1.8%) of roughly 330,000 compounds were called active. The list comes from a sample in which actives are over-represented; it also holds similar structures and randomly drawn compounds. Unmarked numbers belong to inactive results. Cut-off read from the data, not from the text of the source: active = inhibition mostly above about 38% (no sharp cut-off); inactive = mostly below about 40%.

Orexin/Hypocretin receptor type 1 (Homo sapiens), sequence (O43613 whole entry, looked up): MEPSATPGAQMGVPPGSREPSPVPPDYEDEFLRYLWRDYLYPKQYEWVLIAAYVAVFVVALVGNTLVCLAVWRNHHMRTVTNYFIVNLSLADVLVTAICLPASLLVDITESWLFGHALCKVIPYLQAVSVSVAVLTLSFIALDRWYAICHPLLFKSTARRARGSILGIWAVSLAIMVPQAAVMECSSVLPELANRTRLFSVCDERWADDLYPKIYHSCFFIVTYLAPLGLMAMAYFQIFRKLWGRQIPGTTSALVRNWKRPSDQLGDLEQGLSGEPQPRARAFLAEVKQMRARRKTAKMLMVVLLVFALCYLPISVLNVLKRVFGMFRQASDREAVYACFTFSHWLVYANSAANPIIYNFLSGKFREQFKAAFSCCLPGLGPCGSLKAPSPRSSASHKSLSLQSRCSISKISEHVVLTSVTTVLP

The assay addresses Orexin/Hypocretin receptor type 1 (Homo sapiens) (UniProt O43613). The experiment in a line: blocks the human orexin 1 receptor (AID 485270).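 Note: 0% = agonist challenge alone and 100% = reference antagonist.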 As to conditions: OX1R-expressing cells, FRET antagonist read-out; at 6.6 µM; stronger effect = higher value.
What is called inhibition is the drop in the measured response relative to a control, in per cent. Turning to `c1ccc(-c2cc(-c3ccccc3)[nH]n2)cc1`, the inhibition is 10.7%. Regarding `Cc1cc(NC(=O)CSCC(=O)NC(C)c2ccccc2)no1` (centres undefined), the inhibition was -1.97%. As to `COc1ccc(/C=C/C(=O)Nc2ccc(C34CC5CC(CC(O)(C5)C3)C4)cc2)cc1OC`, the inhibition was 18.9%.

Regarding `O=C(CCNC(=O)c1ccccc1)Nc1nc2ccccc2s1`, the inhibition was 7.04%. Consider `O=C(O)c1ccccc1CSc1nc2ccccc2s1`, for which the inhibition is 5.76%. As for `N#CCCN(C(=O)COC(=O)c1ccc2c(c1)OCCO2)c1ccccc1`, the inhibition is 11%.

On to `CC1CCCCC1NC(=O)CCS(=O)(=O)c1ccc2c(c1)NC(=O)CO2` (centres undefined), for which the inhibition is -0.2%. Turning to `O=C(Cn1cnc2c(OCc3ccccc3)ncnc21)NCc1nc2ccccc2[nH]1`, the inhibition was 14.3%. Take `O=C(N/N=C/c1c[nH]c2ccccc12)c1ccccc1O`: the inhibition was -0.06%. Take `O=C(CCCCCN1C(=O)c2cccc3cccc(c23)C1=O)NCc1ccco1`: the inhibition was 9.93%. Consider `N#CC(=C1SC=CS1)c1nc(-c2ccccc2)cs1`, for which the inhibition is 105% (active). For the compound `CC(C)n1ncc2c(C(=O)Nc3ccc(CC#N)cc3)cc(C3CC3)nc21`, the inhibition was 4.43%. In the case of `COc1cc(C(=S)N2CCOCC2)cc(OC)c1OC(=O)c1cc([N+](=O)[O-])cc([N+](=O)[O-])c1`, the inhibition was 66.5%. In the case of `O=C(Nc1ccc(C(=O)N2CCCCC2)cc1)c1cccc([N+](=O)[O-])c1`, the inhibition was 4.33%. As to `O=C(NCc1ccc2c(c1)OCO2)c1cc([N+](=O)[O-])ccc1N1CCOCC1`, the inhibition was 19.9%. The same measure for `O=C(c1ccc(S(=O)(=O)NCc2ccco2)cc1)N1CCN(c2ccccc2)CC1`: 11.5%; for `O=C(COC(=O)c1cccnc1Cl)NC(=O)NC1CCCCC1`: 0.57%. As to `COc1ccc(-c2noc(CCC(=O)N3CCN(c4cccc(C)c4)CC3)n2)cc1`, the inhibition was 7.06%. In the case of `COc1ccc(CNC(=O)C2CCN(C(=O)c3ccco3)CC2)cc1` it was 14.6%; in that of `COc1ccc(NC(=O)Nc2cccc3cccnc23)cc1`, 40% (active); in that of `CCN(C[C@H]1N[C@@](CC)(C(=O)OC)[C@H]2C(=O)N(C)C(=O)[C@@H]12)C(=O)Nc1ccc(F)cc1`, -4.34%. Regarding `COc1cc(OC)cc(C(=O)NC(C(=O)N2CCC2)C(C)C)c1` (centres undefined), the inhibition was 4.23%. In the case of `N#C/C(=C1\CCCN1)c1nc(-c2ccccc2)cs1` it was 84.1% (active). As to `COCCNC(=O)Nc1ccc2nc(-c3ccco3)c(-c3ccco3)nc2c1`, the inhibition was 113% (active).

For the compound `Cc1ccccc1S(=O)(=O)N1[C@@H](c2cccc(Cl)c2)C(C(=O)O)=CC[C@H]1c1ccc(Cl)cc1`, the inhibition is 90.2% (active).

On to `O=C1NC(=O)C2C1C(c1ccc([N+](=O)[O-])cc1)=NN2Cc1ccccc1` (centres undefined), for which the inhibition is 75.4% (active). For the compound `COc1cc(/C=C/C(=O)OCC(=O)c2ccccc2)cc(OC)c1OC`, the inhibition was 7.01%.

With `O=C(O[C@H]1[C@H](Cc2ccccc2)NS(=O)(=O)[C@H]2C[C@@H]3C=C[C@]12O3)c1ccc([N+](=O)[O-])cc1`, the inhibition is 15.9%. The same measure for `O=C(Nc1cc(S(=O)(=O)Nc2ccc(Cl)cc2)ccc1O)c1ccc(F)cc1F`: 8.71%. As to `CC1CCCCC1NC(=O)Cn1cnc2c1c(=O)n(C)c(=O)n2C` (centres undefined), the inhibition was 4.33%. As to `COc1cc(/C=C2\Oc3ccc(C#Cc4ccc(O)cc4)cc3C2=O)cc(OC)c1`, the inhibition was 2.43%.

With `CC(C)n1cnc2c(NCc3ccccc3)cc(OCC3CCN(C)CC3)cc21`, the inhibition is 19.4%. For the compound `COc1cccc(/C=N/Nc2ncc(C(F)(F)F)cc2Cl)c1O`, the inhibition is 9.55%. The same measure for `CC1(C)C[C@H]2C3=CCC4[C@@]5(C)CC[C@H](O)[C@](C)(CO)C5CC[C@@]4(C)[C@]3(C)C[C@@H](O)[C@@]2(CO)[C@@H](O)[C@@H]1O` (some centres undefined): 6.35%.

`Cc1ccc2cc(CCNC(=O)c3c(-c4ccccc4Cl)noc3C)c(=O)[nH]c2c1`: the inhibition is 6.94%.

On to `Cc1cc(C)cc(NC(=O)C(OC(=O)c2ccc(O)cc2)c2ccccc2)c1` (centres undefined), for which the inhibition is 9.51%. In the case of `CCOc1ccccc1NC(=O)c1cccnc1` it was 13%; in that of `C/C=C/c1ccc(OCC(=O)NNC(=O)CN(C)S(=O)(=O)c2ccc(C)cc2)c(OC)c1`, 0.57%. In the case of `Cc1ccc2c(c1)nnc1nnc(SCC(=O)O)n12` it was 89.5% (active); in that of `COc1cccc(CNS(=O)(=O)c2ccc3c(c2)CC(C)N3C(C)=O)c1` (centres undefined), 19.3%; in that of `COc1cc(/C=N\Nc2nc(-c3cccs3)c(NC(C)=O)s2)ccc1O`, 8.13%. `CN(Cc1ccc(F)cc1)C(=O)CN1C(=O)c2ccccc2S1(=O)=O`: the inhibition was 13.1%. In the case of `NCCN1CCN2C(=O)CN(C(=O)c3ccccc3)CC12` (centres undefined) it was 6.95%; in that of `C/C(=N\NC(=O)c1ccc2ccccc2c1)c1cccnc1`, 7.2%; in that of `O=C(c1ccncc1)c1ccc([N+](=O)[O-])cc1`, 163% (active). For the compound `COc1cc(SC#N)ccc1N=Cc1c(C)[nH]n(-c2ccc(C)cc2)c1=O`, the inhibition was 14.1%. The same measure for `COCCCNC(=O)CC1C[C@H](C(=O)N2CCCCC2)[C@@]2(CCc3ccccc3)c3[nH]c4ccccc4c3CCN2C1=O` (some centres undefined): 2.77%. Consider `Cc1ccc(-c2noc(CSc3nnc(-c4ccncc4)n3-c3ccc(F)cc3)n2)cc1`, for which the inhibition was 13.8%. In the case of `CCN(C(=O)CSc1ncnc2sccc12)c1c(N)n(Cc2ccccc2)c(=O)[nH]c1=O`, the inhibition is 42.3% (active).

With `COc1ccc(/C=C2\SC(=O)N(CCC(=O)NCCCn3ccnc3)C2=O)cc1`, the inhibition is 33.5%. `Cc1ccc(F)cc1NC(=O)CSCc1c(C)noc1C`: the inhibition was -1.27%. Turning to `Cc1cccc(OCC(=O)OCC(=O)Nc2ccc(Cl)cn2)c1`, the inhibition is 4.09%.

For `CCN1CCN(c2c(Cl)cccc2NC(=O)c2ccc(Br)o2)CC1`, the inhibition is 14.6%. In the case of `O=C(COc1ccc(F)cc1Br)NCC1COc2ccccc2O1` (centres undefined) it was 7.79%; in that of `Cc1ccc(S(=O)(=O)N2[C@@H](c3cccc(Cl)c3)C(C(=O)O)=CC[C@H]2c2ccc(Cl)c(Cl)c2)cc1`, 81.4% (active). In the case of `COc1cc(OC)cc(C(=O)NNC(=O)Cc2cccs2)c1` it was 1.69%. As to `CCCCCCSc1ccc(-c2nc3ccc(Cl)cn3c2NCc2ccccc2)cc1`, the inhibition is 12.3%. On to `Cc1ccc(S(=O)(=O)N2CCN(C(=O)CN3C(=O)NC(C)(c4ccc(Cl)cc4)C3=O)CC2)c(C)c1` (centres undefined), for which the inhibition was 4.7%. For `O=C(CCCOc1ccccc1)NNC(=O)c1ccc(Cl)cc1`, the inhibition is 2.88%. `COC(=O)[C@@]1(C)[C@H]2C(=O)N(Cc3ccccc3)C(=O)[C@H]2[C@H]2CN=C(SCC3CC3)N21`: the inhibition is 4.86%. As for `Cc1noc(C)c1S(=O)(=O)N(C)C[C@H]1Oc2ccc(NC(=O)C3CC3)cc2C(=O)N([C@H](C)CO)C[C@@H]1C`, the inhibition is 3.87%. The same measure for `Cc1cccc(-c2nnc(SCC(=O)O)n2Cc2ccccc2)c1`: -2.09%; for `COc1ccccc1CNC(=O)C1CCCN(S(=O)(=O)c2cccc3cccnc23)C1` (centres undefined): 11.7%.

`Cc1cc[n+](-c2[nH]c(=O)sc2/C=N/NC(=O)c2ccccc2[O-])cc1C`: the inhibition was 67.1% (active). `CC(C)CC1(C)NC(=O)N(CC(=O)Nc2ccc3c(c2)OCCO3)C1=O` (centres undefined): the inhibition is 5.05%. In the case of `Clc1ccccc1SCc1nc2ccccc2[nH]1` it was 24.1%. Take `CC(=O)N1CCN(C(=O)c2cccc(S(=O)(=O)Nc3ccc(C)cc3)c2)CC1`: the inhibition is -3.44%. In the case of `COc1cccc(NC(=O)COC(=O)c2ccc3ccccc3n2)c1`, the inhibition was 10.5%. Turning to `Cc1ccc(NS(=O)(=O)c2c(C)[nH]c(C)c2C(=O)N2CCCCC2)c(C)c1`, the inhibition is 21.7%. With `O=C(COC(=O)c1ccccn1)NNC(=O)c1ccc(Br)cc1`, the inhibition was -0.24%. Turning to `Cc1ccc(NC(=O)C2CCCN2S(=O)(=O)c2cccc3cccnc23)c(C)c1` (centres undefined), the inhibition is 21.6%.

Take `O=C(COC(=O)c1cc[n+]([O-])cc1)Nc1ccc(Cl)c(C(F)(F)F)c1`: the inhibition was 8.49%. Turning to `Cc1ccc(OCc2cc(C(=O)N(C)CCc3ccccc3)no2)cc1C`, the inhibition is 27.7%. In the case of `CN(CC(=O)Nc1ccc(OC(F)F)cc1)S(=O)(=O)/C=C/c1ccccc1` it was 6.62%; in that of `O=c1c2cc(-c3ccccc3)sc2nc2n1N=C(c1cccs1)CS2`, 49.2% (active); in that of `Cc1csc(=O)n1CC(=O)Nc1ccc(S(C)(=O)=O)cc1`, 7.39%.

For `COCC(=O)N1CCc2ccc(NC(=O)c3ccccc3Cl)cc2C1`, the inhibition is -9.22%. In the case of `Cc1ccccc1-c1ccc(Nc2ccc(C(=O)N3CCOCC3)cc2)nn1`, the inhibition is 20.7%.

Take `O=C(Cc1ccccc1)N1CCN(S(=O)(=O)c2ccc([N+](=O)[O-])cc2)CC1`: the inhibition is 88.8% (active). Consider `O=C(N[C@H]1C/C=C\C(c2cccc(F)c2)N(Cc2ccccc2)C(=O)C1)OCC1c2ccccc2-c2ccccc21` (some centres undefined), for which the inhibition is 5.38%. With `O=C(Nc1ccccc1)O/N=C1\CCCCC1c1ccc([N+](=O)[O-])cc1[N+](=O)[O-]` (centres undefined), the inhibition is 28.9%. For `Nc1nc(SCC(=O)Nc2ccc(Cl)c([N+](=O)[O-])c2)n[nH]1`, the inhibition was 0.57%. The same measure for `COc1ccc(N(C)S(=O)(=O)c2cccc3nsnc23)cc1`: 33.6%; for `Cc1sc(NC(=O)C2C3CCC(O3)C2C(=O)O)c(C(=O)OC(C)C)c1-c1ccc(Cl)cc1` (centres undefined): 76% (active).

Turning to `Cc1cccc(NC(=O)c2ccc(S(=O)(=O)N(C)c3ccccc3)cc2)n1`, the inhibition is 9.18%. `CCCCCCSc1ccc([C@@H]2[C@H]3C(=O)N(CC)C(=O)[C@H]3[C@]3(C(=O)OC)CCCCN23)cc1`: the inhibition is 3.69%. Turning to `Cc1ccc(S(=O)(=O)Nc2ccc3c(c2)C(=O)N([C@H](C)CO)C[C@@H](C)[C@@H](CN(C)C(=O)Nc2cccc4ccccc24)O3)cc1`, the inhibition was 2.14%. `CN(C(=O)CSc1nnc(-c2n[nH]c3ccccc23)o1)c1ccccc1`: the inhibition is 91.9% (active). Regarding `COC(=O)[C@]1(Cc2ccccc2)N[C@H](CN(C)S(=O)(=O)c2ccc(OC(F)(F)F)cc2)[C@@H]2C(=O)N(Cc3ccccc3)C(=O)[C@@H]21`, the inhibition was 5.26%.
